Assay results from PubChem BioAssay (Tox21).
Records with an inconclusive call do not appear. Entries that show only a call come without a potency. The source made the active and inactive calls. Calls come from the whole dose curve; as a rule, active = well fitted activation curve with a large enough effect in the signal ratio in the repeat runs (not every such curve was filed as active); inconclusive = weak or mixed curves, or effect the other way; inactive = flat fitted curve, though single readings scatter; the % refers to the signal ratio.

Each compound was assayed against Estrogen receptor beta (Homo sapiens) (UniProt Q92731) (assay: qHTS assay to identify small molecule agonists of the estrogen receptor beta (ER-beta) signaling pathway (AID 1259377)). Details: ER-beta-UAS-bla HEK293T, beta-lactamase FRET ratio, 16 h; series mostly up to 92.4 µM.
Chain of Estrogen receptor beta (Homo sapiens) (Q92731 whole entry, looked up): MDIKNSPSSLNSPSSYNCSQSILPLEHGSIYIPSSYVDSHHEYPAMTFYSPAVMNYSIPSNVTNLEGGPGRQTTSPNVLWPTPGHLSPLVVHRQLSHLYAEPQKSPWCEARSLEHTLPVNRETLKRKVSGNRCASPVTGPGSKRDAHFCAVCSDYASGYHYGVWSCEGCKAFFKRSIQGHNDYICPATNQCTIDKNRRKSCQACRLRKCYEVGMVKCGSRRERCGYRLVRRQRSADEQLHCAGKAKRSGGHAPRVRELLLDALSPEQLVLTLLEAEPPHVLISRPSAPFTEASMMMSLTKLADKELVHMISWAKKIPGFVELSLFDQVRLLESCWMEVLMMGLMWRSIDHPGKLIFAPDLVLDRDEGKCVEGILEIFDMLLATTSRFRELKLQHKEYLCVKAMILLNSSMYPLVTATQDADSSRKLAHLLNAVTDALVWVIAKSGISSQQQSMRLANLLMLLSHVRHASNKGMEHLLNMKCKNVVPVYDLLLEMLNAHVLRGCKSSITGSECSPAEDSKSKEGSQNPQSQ
Source text: U.S. Tox21 Program National Center for Advancing Translational Sciences [NCATS] NIH Chemical Genomics Center [NCGC] U.S. Environmental Protection Agency [EPA] National Institutes of Environmental Health Sciences [NIEHS] National Toxicology Program [NTP] U.S. Food and Drug Administration [FDA] Tox21 Assay Overview: Estrogen receptor (ER), a nuclear hormone receptor, plays an important role in development, metabolic homeostasis and reproduction. Two subtypes of ER, ER-alpha and ER-beta, have similar expression patterns with some uniqueness in both types. Endocrine disrupting chemicals (EDCs) and their interactions with steroid hormone receptors like ER causes disruption of normal endocrine function. To identify the compounds that activate ER signaling, an ER beta-UAS-bla GripTite cell line (Life technologies, Madison, WI, USA) containing a beta-lactamase reporter gene under the control of an Upstream Activator Sequence (UAS) was used to screen Tox21 10K compound library.
Tox21 Assay Protocol Summary: ER-beta-UAS-bla HEK293T cells were dispensed at 2,000 cells/5 uL of assay medium containing 2% charcoal stripped FBS per well into black wall/clear-bottom 1536-well plates using a Multidrop Combi (ThermoFisher Scientific, Waltham, MA) dispenser. After the assay plates were incubated at a 37C and 5% CO2 for 6 hr, 23 nL of compounds dissolved in DMSO, positive controls or DMSO only was transferred to the assay plate by a Pintool station (Kalypsys, San Diego, CA). The plates were incubated at 37C and 5% CO2 for 16 hr. Then 1 uL of LiveBLAzerTM B/G FRET substrate was added using a BioRAPTR FRD (Flying Reagent Dispenser, Aurora Discovery, San Diego, CA). After the plates were incubated at room temperature for 2 hours, fluorescence intensity was measured by an Envision plate reader (PerkinElmer, Shelton, CT).
COc1ccc(CN(CCN(C)C)c2ncccn2)cc1 was tested, and the Potency was “inactive”.
O=C(O)c1c2ccccc2cc2ccccc12 was tested, and the Potency was “inactive”.
With NCCOCCOCCN the Potency was “inactive”.
For CC1=C(C)C(=O)C(C(CCCCCC(=O)O)c2ccccc2)=C(C)C1=O (stereo not given), the Potency was “inactive”.
With O=C(O)c1ccc2cc(O)ccc2c1 the Potency was “inactive”.
With O=C1c2ccccc2C(=O)C1c1ccc2ccccc2n1 the Potency was “inactive”.
For O=C(O)c1ccccc1-n1cc(C(=O)O)c(=O)c2cc(Nc3c(F)cc(F)cc3Cl)c(Cl)cc21, the Potency was “inactive”.
In the case of O=C(NC1CCN(CCc2c[nH]c3ccccc23)CC1)c1ccccc1, the Potency is reported as “inactive”.
With CCN(CCCCOC(=O)c1ccc(OC)c(OC)c1)C(C)Cc1ccc(OC)cc1 (stereo not given) the Potency was “inactive”.
With CCOc1ccc(NC(C)=O)cc1N the Potency was “inactive”.
In the case of C[Si](C)(C)O[Si](C)(C)O[Si](C)(C)C, the Potency is reported as “inactive”.
With CC1(C)C(=O)NC(=O)N1CO the Potency was “inactive”.
CCC(=O)O[C@]1(C(=O)COC)[C@@H](C)C[C@H]2[C@@H]3CCC4=CC(=O)C=C[C@]4(C)C3(F)[C@@H](O)C[C@@]21C (stereo not given in full) was tested, and the Potency was “inactive”.
In the case of CC(=O)c1cccnc1, the Potency is reported as “inactive”.
C/C(=C\C(C)CC(C)CC(C)C)C1CC(=O)OC1=O (stereo not given) was tested, and the Potency was “inactive”.
In the case of C[C@@H](O)[C@H]1C(=O)N2C(C(=O)O)=C(S[C@@H]3CN[C@H](CNS(N)(=O)=O)C3)[C@H](C)[C@H]12, the Potency is reported as “inactive”.
In the case of CCCCCC1CCC(=O)O1 (stereo not given), the Potency is reported as “inactive”.
CC1(C)[C@@H]2CC[C@]3(C2)[C@@H]1C(=O)CCC3(C)C was tested, and the Potency was “inactive”.
For O=C(OCCOCCOCCOC(=O)c1ccccc1)c1ccccc1, the Potency was “inactive”.
For Clc1cccc(C(c2ccc3nc[nH]c3c2)n2ccnc2)c1 (stereo not given), the Potency was “inactive”.
In the case of O=C1c2ccccc2C(=O)C1c1ccc2cc(S(=O)(=O)O)cc(S(=O)(=O)O)c2n1, the Potency is reported as “inactive”.
In the case of c1ccc(CCNc2nc(-c3ccccc3)cs2)cc1, the Potency is reported as “inactive”.
With Cc1c(N=C=O)cccc1N=C=O the Potency was “inactive”.
In the case of CO[C@@H]1COCC[C@@H]1N[C@@H]1CC[C@@](C(=O)N2CCc3ncc(C(F)(F)F)cc3C2)(C(C)C)C1, the Potency is reported as “inactive”.
CCC(CC)C(=O)O was tested, and the Potency was “inactive”.
With CCCCCCCCS the Potency was “inactive”.
CCCCCCCCCCCCSCCOCCO was tested, and the Potency was “inactive”.
In the case of CCC(=O)O[C@@H]1C[C@H]2CC[C@]1(C)C2(C)C, the Potency is reported as “inactive”.
With Cc1ccc2c(Cl)cc(Cl)c(O)c2n1 the Potency was “inactive”.
With COc1ccc(/C(C)=C/C(=O)O)c(OC)c1 the Potency was “inactive”.
For CC(C)(C)c1cc(C=O)cc(C(C)(C)C)c1O, the Potency was “inactive”.
In the case of C1CCN(CN2CCCCC2)CC1, the Potency is reported as “inactive”.
For COc1cccc([C@H](O)C2CCN(CCc3ccc(F)cc3)CC2)c1OC, the Potency was “inactive”.
For COC=O, the activation was 8.91% [at 8.39 µM] (inactive).
For CCC[Si](OC)(OC)OC, the Potency was “inactive”.
For CCOC(=O)CC(O)(CC(=O)OCC)C(=O)OCC, the Potency was “inactive”.
With NC(=O)c1ccccc1 the Potency was “inactive”.
FC1(F)C(F)(F)C(F)(F)C2(F)C(F)(C1(F)F)C(F)(F)C(F)(F)C1(F)C(F)(F)C(F)(F)C(F)(F)C(F)(F)C12F (stereo not given) was tested, and the Potency was “inactive”.
In the case of C/C(=C(\CCO)SS/C(CCO)=C(\C)N(C=O)Cc1cnc(C)nc1N)N(C=O)Cc1cnc(C)nc1N, the Potency is reported as “inactive”.
In the case of O=C(O)c1ccncc1, the Potency is reported as “inactive”.
